From PubChem BioAssay (NCATS) come the findings set out here.

Results filed as inconclusive are left out. Values without a mark were called inactive. Active and inactive are the calls of the source. Unless noted, the call rests on the fitted dose curve.

Assay [1] concerns the target Androgen receptor (Homo sapiens) (UniProt P10275). Nature of the assay: qHTS assay for small molecule agonists of androgen receptor signaling (AID 588515; active means well fitted curve in the direction sought with a large enough effect in the signal ratio, with a control signal flat; the % refers to the signal ratio; further: on the % scale 0 is the no-effect control and ±100 the full control effect). The conditions noted are these: AR-UAS-bla HEK293, beta-lactamase ratio, agonist 16 h; activation: hits give high values. Summed up:
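Stimulation of an AR-responsive β-lactamase reporter in GripTite HEK293 cells was measured after 16 h compound exposure at 37 °C, via CCF4 fluorescence after 2 h RT. EC50 from Hill fits, normalized to R1881 at 30 nM.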

Assay [2] shares this target. Nature of the assay: qHTS assay for small molecule antagonists of androgen receptor signaling (AID 588516; active means well fitted curve in the direction sought with a large enough effect in the signal ratio, with a control signal flat, not every such curve was filed as active; the % refers to the signal ratio; further: on the % scale 0 is the no-effect control and ±100 the full control effect). As to conditions: AR-UAS-bla HEK293, beta-lactamase ratio, antagonist mode, 16 h; series mostly up to 76.8 µM. An outline of the steps: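 Compounds tested in titration against 10 nM R1881 in AR-responsive bla reporter HEK 293 cells; CCF4 fluorescence (460/530 nm) after 16 h exposure gave IC50 and efficacy.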
Background: In qHTS, concentration-response curves come from the screen itself.

Assay [3] has as its target Glucocorticoid receptor (Homo sapiens) (UniProt P04150). Nature of the assay: qHTS assay for small molecule agonists of glucocorticoid receptor signaling (AID 588532; active means well fitted curve in the direction sought with a large enough effect in the signal ratio, with a control signal flat; the % refers to the signal ratio;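 further: 100% = dexamethasone at 0.1 µM and 0% = DMSO only wells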). As to conditions: HeLa MMTV-bla, beta-lactamase ratio, agonist, 18 h; hits give high values; percent of dexamethasone control, DMSO zero. An outline of the steps: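 Quantitative HTS using CellSensor MMTV-bla HeLa cells in charcoal/dextran-treated serum; compounds tested up to 92 uM. After 18 h at 37 C, CCF4 dye reported reporter induction.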

For assay [4] the target is unchanged. The assay is described as follows: qHTS assay for small molecule antagonists of glucocorticoid receptor signaling (AID 588533; active means well fitted inhibition curve with a large enough effect in the signal ratio, with a control signal flat, not every such curve was filed as active; the % refers to the signal ratio;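 further: cells stimulated with 2 nM dexamethasone as agonist; on the % scale 0 is the no-effect control and ±100 the full control effect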). As to conditions: HeLa MMTV-bla, GRE beta-lactamase ratio, antagonist mode, 18 h; series mostly up to 76.8 µM. An outline of the steps:
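Antagonist-mode qHTS: compound titrations added to GRE-bla HeLa cells, then dexamethasone 2 nM final; 18 h, 37 C. CCF4 FRET fluorescence normalized to dexamethasone and DMSO; IC50 from Hill fit.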

For assay [5], the target named is Peroxisome proliferator-activated receptor gamma (Homo sapiens) (UniProt P37231). Nature of the assay: qHTS assay for small molecule antagonists of peroxisome proliferator-activated receptor gamma signaling (AID 588537; active means well fitted inhibition curve with a large enough effect in the signal ratio, with a control signal flat, not every such curve was filed as active; the % refers to the signal ratio; further: potency means the concentration at half of the fitted maximal effect). As to conditions: HEK293 PPARg-UAS-bla, beta-lactamase ratio, antagonist mode; series mostly up to 76.8 µM. An outline of the steps:
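Cell-based beta-lactamase assay; GW9662 served as the antagonist control. Stimulation used rosiglitazone, final 50 nM, 16 h, 37 C.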

Assay [6] addresses Vitamin D3 receptor (Homo sapiens) (UniProt P11473). The assay is described as follows: qHTS assay for small molecule agonists of vitamin D receptor signaling (AID 588543).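 Further: 0% = DMSO basal and 100% = reference agonist control.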 The conditions noted are these: HEK293T VDR-UAS-bla, beta-lactamase ratio, 16 h; series mostly up to 76.8 µM. An outline of the steps:
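Measured: β-lactamase reporter activity (CCF4, 405 nm excitation, 460/530 nm emission) in HEK293T VDR-UAS-bla cells after 16 h compound exposure at 37 °C. Normalization against 50 nM 1α,25-dihydroxyvitamin D3 and DMSO; Hill-fit EC50.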

Assay [7] is described as follows: qHTS assay for small molecule activators of the nuclear factor-kappa B (NF-kB) signaling pathway (AID 651749; active means well fitted activation curve with a large enough effect in the signal ratio; the % refers to the signal ratio; further: % of control where 0% means no effect). The conditions noted are these: NF-kB-bla ME-180 cells, beta-lactamase FRET ratio, 16 h; activation: hits give high values. An outline of the steps: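 FRET-based beta-lactamase detection in ME-180 cells reports NF-kB response-element-driven transcription following overnight (16 hr) compound treatment.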

The nature of assay [8]: qHTS assay for small molecule agonists of the antioxidant response element (ARE) signaling pathway (AID 651741; active means well fitted activation curve with a large enough effect in the signal ratio; the % refers to the signal ratio; further: potency means the concentration at half of the fitted maximal effect; on activation: % of control where 0% means no effect). The conditions noted are these: HepG2 ARE-bla reporter, beta-lactamase FRET ratio, 16 h; series mostly up to 96 µM. Summed up: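 Agonist activity is measured as ARE-driven beta-lactamase expression in a stable HepG2 reporter line, using 16 h compound treatment at 37 C and a FRET substrate fluorescence readout after 2 h.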

In assay [9] the target is Bile acid receptor (Homo sapiens) (UniProt Q96RI1). Nature of the assay: qHTS assay for small molecule antagonists of farnesoid X receptor signaling (AID 588526). Further: on the % scale 0 is the no-effect control and ±100 the full control effect. The conditions noted are these: HEK293T FXR-UAS-bla, beta-lactamase ratio, antagonist mode; series mostly up to 76.7 µM. An outline of the steps: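 Beta-lactamase reporter antagonist mode: HEK293T FXR-UAS-bla cells, titrated compound, CDCA stimulation, 16 h 37 C, CCF4 dye 2 h RT. Data normalized to CDCA 50 uM and DMSO; Hill-fit IC50.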
Chain of Bile acid receptor (Homo sapiens) (Q96RI1 whole entry, looked up): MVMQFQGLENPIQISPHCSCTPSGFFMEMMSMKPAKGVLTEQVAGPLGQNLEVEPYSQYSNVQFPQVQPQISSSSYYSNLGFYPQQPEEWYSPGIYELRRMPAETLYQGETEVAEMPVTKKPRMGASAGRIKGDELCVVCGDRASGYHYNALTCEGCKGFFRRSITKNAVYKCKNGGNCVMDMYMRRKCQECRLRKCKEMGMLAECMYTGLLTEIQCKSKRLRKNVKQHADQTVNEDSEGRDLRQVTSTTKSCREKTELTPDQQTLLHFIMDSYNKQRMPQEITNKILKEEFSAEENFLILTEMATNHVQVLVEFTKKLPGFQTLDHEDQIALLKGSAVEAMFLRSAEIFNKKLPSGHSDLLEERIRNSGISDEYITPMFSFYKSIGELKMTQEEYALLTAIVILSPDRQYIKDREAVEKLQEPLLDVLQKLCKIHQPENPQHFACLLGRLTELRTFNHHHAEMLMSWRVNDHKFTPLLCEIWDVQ

Chain of Glucocorticoid receptor (Homo sapiens) (P04150 whole entry, looked up): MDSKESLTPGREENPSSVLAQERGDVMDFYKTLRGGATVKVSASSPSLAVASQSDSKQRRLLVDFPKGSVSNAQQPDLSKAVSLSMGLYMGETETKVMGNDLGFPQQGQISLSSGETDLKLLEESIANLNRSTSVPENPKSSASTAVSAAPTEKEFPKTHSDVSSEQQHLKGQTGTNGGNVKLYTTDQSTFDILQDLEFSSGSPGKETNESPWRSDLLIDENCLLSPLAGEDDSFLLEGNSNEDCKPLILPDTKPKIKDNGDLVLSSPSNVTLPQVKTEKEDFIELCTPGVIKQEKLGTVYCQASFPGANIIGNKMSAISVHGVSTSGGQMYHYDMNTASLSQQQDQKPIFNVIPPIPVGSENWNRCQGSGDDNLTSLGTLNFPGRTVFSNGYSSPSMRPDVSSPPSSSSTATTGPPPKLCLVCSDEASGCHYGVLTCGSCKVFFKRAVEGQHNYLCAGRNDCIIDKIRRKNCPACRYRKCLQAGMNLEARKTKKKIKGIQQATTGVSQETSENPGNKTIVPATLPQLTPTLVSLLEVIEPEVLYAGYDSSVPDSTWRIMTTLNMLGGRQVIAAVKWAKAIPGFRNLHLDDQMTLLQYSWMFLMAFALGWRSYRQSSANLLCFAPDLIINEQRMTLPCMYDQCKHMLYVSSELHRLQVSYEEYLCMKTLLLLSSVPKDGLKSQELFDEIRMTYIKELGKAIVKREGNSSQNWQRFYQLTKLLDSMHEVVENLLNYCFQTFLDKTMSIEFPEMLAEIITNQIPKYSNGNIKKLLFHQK
Chain of Peroxisome proliferator-activated receptor gamma (Homo sapiens) (P37231 whole entry, looked up): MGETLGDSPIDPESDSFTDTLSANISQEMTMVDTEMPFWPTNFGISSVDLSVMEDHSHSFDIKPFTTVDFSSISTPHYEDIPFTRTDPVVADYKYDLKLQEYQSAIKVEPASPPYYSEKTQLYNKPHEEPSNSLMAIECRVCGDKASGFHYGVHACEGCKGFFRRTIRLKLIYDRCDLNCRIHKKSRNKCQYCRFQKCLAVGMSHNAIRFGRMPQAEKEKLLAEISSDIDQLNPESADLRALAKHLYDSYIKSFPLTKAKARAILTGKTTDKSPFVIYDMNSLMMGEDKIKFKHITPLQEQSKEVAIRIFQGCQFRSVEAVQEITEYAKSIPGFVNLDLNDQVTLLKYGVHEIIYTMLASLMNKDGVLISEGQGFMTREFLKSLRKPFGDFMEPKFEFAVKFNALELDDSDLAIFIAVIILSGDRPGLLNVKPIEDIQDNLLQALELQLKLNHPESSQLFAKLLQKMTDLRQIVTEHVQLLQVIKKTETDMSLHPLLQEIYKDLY
Chain of Androgen receptor (Homo sapiens) (P10275 whole entry, looked up): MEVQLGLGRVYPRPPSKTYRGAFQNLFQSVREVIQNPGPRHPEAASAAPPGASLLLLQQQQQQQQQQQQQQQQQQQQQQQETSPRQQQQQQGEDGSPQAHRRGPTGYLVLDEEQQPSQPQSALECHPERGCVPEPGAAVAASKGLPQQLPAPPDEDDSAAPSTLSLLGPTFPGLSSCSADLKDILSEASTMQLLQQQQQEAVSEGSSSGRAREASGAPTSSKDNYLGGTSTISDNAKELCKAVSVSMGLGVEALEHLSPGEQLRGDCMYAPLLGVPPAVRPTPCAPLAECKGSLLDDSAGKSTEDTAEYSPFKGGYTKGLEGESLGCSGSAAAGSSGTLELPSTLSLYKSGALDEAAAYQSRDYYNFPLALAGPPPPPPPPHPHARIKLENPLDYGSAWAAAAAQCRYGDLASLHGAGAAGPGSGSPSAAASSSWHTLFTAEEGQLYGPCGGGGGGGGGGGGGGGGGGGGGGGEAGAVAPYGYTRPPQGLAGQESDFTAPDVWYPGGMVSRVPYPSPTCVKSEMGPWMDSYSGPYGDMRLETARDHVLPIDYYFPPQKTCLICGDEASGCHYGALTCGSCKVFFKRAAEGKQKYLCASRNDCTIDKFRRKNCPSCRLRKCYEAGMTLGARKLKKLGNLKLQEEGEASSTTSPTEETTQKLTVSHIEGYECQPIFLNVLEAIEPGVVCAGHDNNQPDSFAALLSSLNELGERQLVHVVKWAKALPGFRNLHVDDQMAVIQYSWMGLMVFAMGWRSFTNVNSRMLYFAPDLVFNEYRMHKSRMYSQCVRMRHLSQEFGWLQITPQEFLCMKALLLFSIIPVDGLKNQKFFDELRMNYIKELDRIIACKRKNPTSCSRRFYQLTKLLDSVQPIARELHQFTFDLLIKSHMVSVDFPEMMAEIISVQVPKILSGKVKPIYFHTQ
Chain of Vitamin D3 receptor (Homo sapiens) (P11473 whole entry, looked up): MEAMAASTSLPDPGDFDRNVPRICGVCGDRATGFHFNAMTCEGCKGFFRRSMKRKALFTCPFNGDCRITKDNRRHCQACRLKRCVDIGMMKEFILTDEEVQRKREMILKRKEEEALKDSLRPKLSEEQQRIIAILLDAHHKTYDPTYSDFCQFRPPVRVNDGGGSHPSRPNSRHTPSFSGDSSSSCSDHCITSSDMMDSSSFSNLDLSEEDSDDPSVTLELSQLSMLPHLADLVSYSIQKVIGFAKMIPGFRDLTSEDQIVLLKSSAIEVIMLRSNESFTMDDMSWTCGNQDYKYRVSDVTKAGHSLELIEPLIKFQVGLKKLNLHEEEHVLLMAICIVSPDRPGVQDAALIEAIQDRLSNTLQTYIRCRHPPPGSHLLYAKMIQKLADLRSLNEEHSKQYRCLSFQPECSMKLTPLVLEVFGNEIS

On to `O=C(O)c1cc2ccccc2cc1O`, for which the activation was -7.51% in [1], 2.47% in [3] and 0.405% in [7]. Also, the result in assay [2] and in assay [6] was inactive. The Potency entry in assay [4] and in assay [5] was “inactive” each time.
Consider `CO[Si](CCCNCCN)(OC)OC`, for which, in [1], the activation was 4.85%. The result in [2] and in assay [6] was inactive. The Potency result in assay [5] was “inactive”.
Take `CCCCN(CCCC)CCCCCCN(CCCC)CCCC`: the Potency entry in [8] was “inactive”.
Take `C=C[Si](C)(C)O[Si](C)(C)C=C`: the Potency entry in assay [4], in assay [5] and in assay [8] was “inactive” in each case. The outcome in assay [6] was inactive.
On to `OCc1cccc(Oc2ccccc2)c1`, for which the values for the activation in assay [1] and in assay [7] were 3.06% and 2.29%, respectively. The result in assay [2] and in assay [6] was inactive. In addition, the Potency entry in assay [9] and in [8] was “inactive” each time.
Turning to `C=CCCCCCCCCCCCC`, the activation in assay [1] was -5.69%; in assay [3] it was 9.05%. Moreover, the outcome in [2] and in [6] was inactive. Further, the Potency result in [9] and in assay [5] was “inactive” throughout.
With `Cc1ccc(S(=O)(=O)C(I)I)cc1`, the activation in assay [7] is -6%.
As for `CCCCCCCCCCCC[N+](C)(C)[O-]`, the results for the activation in assay [1], in [3] and in [7] were -8.49%, 6.56% and 2.53%, respectively. Besides, the Potency entry in assay [9] and in assay [5] was “inactive” throughout. The outcome in assay [6] was inactive.
Turning to `O=C1NC(=O)C(Cc2ccc(OCCN3COc4ccccc4C3=O)cc2)S1` (stereo not drawn), the figures for the activation in assay [1] and in assay [3] were -3.44% and 5.15%, respectively. For the same compound, the Potency result in assay [9] and in assay [4] was “inactive” in each case. Moreover, the Potency in [8] was 48.6 µM (active).
As to `OCCC(F)(F)C(F)(F)C(F)(F)C(F)(F)C(F)(F)C(F)(F)C(F)(F)C(F)(F)F`, the activation in assay [1] is 13.8%. In addition, the outcome in assay [2] and in [6] was inactive. For the same compound, in assay [8], the Potency result is “inactive”.
For the compound `C=C(C)C(=O)OCCN(C)C`, in assay [5], the Potency entry is “inactive”. Further, in assay [6], the result was inactive.
Consider `CCC(C)(C)C1CCC(O)CC1` (stereo not drawn), for which the outcome in assay [6] was inactive. Further, the Potency result in [8] is “inactive”. Besides, the activation in assay [7] is -0.533%.
As for `O=S(=O)(O)c1ccc(N=Nc2cc(S(=O)(=O)O)c3ccccc3c2O)c2ccccc12`, the activation in assay [1] was 11.4%; in [3], -5.27%. The result in assay [2] and in assay [6] was inactive. Also, the Potency result in assay [9], in [4] and in assay [5] was “inactive” in each case.
Turning to `BrC1CCC(Br)C(Br)CCC(Br)C(Br)CCC1Br` (stereo not drawn), the activation in assay [1] is -5.15%; in [3], -5.02%; in assay [7] it was 1.45%. The outcome in assay [2] and in assay [6] was inactive. Besides, the Potency result in assay [9], in assay [4], in assay [5] and in assay [8] was “inactive” throughout.
As to `C[Si](C)(Cl)[Si](C)(C)Cl`, the activation in assay [1] is -5.2%. For the same compound, in assay [2], the result was inactive. Besides, the Potency entry in assay [9], in [5] and in assay [8] was “inactive” throughout.
Regarding `O=C(O)C1(C(=O)Nc2ccc(Cl)cc2Cl)CC1`, the result in assay [2] and in [6] was inactive. In addition, the Potency in [5] was 44.7 µM (active). In addition, in [7], the activation was -1.09%.
For the compound `CCN(Cc1cccc(S(=O)(=O)O)c1)c1ccc(C(=C2C=CC(=[N+](CC)Cc3cccc(S(=O)(=O)[O-])c3)C=C2)c2ccccc2)cc1`, the Potency in assay [8] was 54.5 µM (active). Besides, the activation in assay [7] was -0.828%.
For `CCCCCCCCCCCCCCCCCC#N`, the Potency entry in [4], in [5] and in assay [8] was “inactive” each time.
As for `CC1(C)C(=O)N(Br)C(=O)N1Br`, the activation in assay [1] is -9.37%; in assay [3] it was 5.17%. Moreover, the result in [2] and in [6] was inactive. Further, the Potency entry in assay [9] and in assay [5] was “inactive” each time.
On to `CCCCC(CC)COC(=O)/C=C\C(=O)OCC(CC)CCCC` (stereo not drawn), for which the outcome in assay [2] and in assay [6] was inactive. Moreover, the activation in assay [3] was -2.45%; in assay [7], 0.118%. In addition, the Potency entry in assay [4] was “inactive”. Further, in [8], the Potency was 30.6 µM (active).
As to `CCOC(=O)c1ccccc1C`, the Potency entry in assay [9], in assay [4], in assay [5] and in [8] was “inactive” in each case. Besides, the activation was 10.9% in assay [3] and 0.727% in assay [7].
Consider `O=C1CCC(C2CCCCC2)CC1`, for which the Potency entry in assay [9] and in assay [4] was “inactive” throughout. Also, in assay [6], the result was inactive. For the same compound, the activation in assay [7] was -1.09%.
Consider `COC(OC)(C(=O)c1ccccc1)c1ccccc1`, for which, in assay [3], the activation is -8.93%. In addition, the Potency entry in [4], in assay [5] and in assay [8] was “inactive” throughout. For the same compound, the result in [6] was inactive.
Take `CCOC(=O)NCCOc1ccc(Oc2ccccc2)cc1`: in [9], the Potency result was “inactive”. Moreover, the Potency in [8] is 30.6 µM (active). The activation in assay [7] is 2.75%.
Consider `CCCCCCC(C)(C)S`, for which the Potency result in [9], in assay [4], in assay [5] and in assay [8] was “inactive” in each case. Further, the activation was -11% in [3] and -2.27% in assay [7].
As for `CCCCCCCCCCCCO`, the Potency result in [9], in [5] and in assay [8] was “inactive” each time. In assay [6], the outcome was inactive.
With `O=C(O)CCCCCCC(=O)O`, the Potency entry in [9], in assay [4] and in [5] was “inactive” in each case. In assay [3], the activation is -13.8%. For the same compound, the outcome in [6] was inactive.
Consider `CC(C)C[C@H](NC(=O)OCC1c2ccccc2-c2ccccc21)C(=O)O`, for which the Potency entry in assay [9] and in assay [5] was “inactive” in each case. The activation in [3] was -5.5%; in assay [7], 1.69%.
As to `C1=C/CC/C=C/CC/C=C/CC/1`, the Potency result in assay [9], in [4] and in [8] was “inactive” in each case. Also, the figures for the activation in assay [3] and in assay [7] were 2.01% and 0.104%, respectively. Further, in [6], the result was inactive.
As to `COC(=O)CCSCCC(=O)OC`, the Potency entry in [9] and in assay [4] was “inactive” each time. For the same compound, the figures for the activation in assay [3] and in assay [7] were 8.88% and -0.163%, respectively.
